# A number with no mark means an inactive call. Inconclusive results are not listed. Entries that show only a call come without a potency. Active and inactive are the calls of the source. The call rests on the fitted dose curve; in most records, active means well fitted curve in the direction sought with a large enough effect; inconclusive means small, poorly fitted or top-dose-only effect, or another doubt; inactive means no such curve, though single readings can be large; an effect the other way counts as inactive or inconclusive.
# How the values were obtained:
# [1] = molecular target: Cytochrome P450 2D6 (Homo sapiens) (UniProt P10635); experiment: qHTS Assay for Inhibitors and Substrates of Cytochrome P450 2D6 (AID 891); further: potency means the concentration at half of the fitted maximal effect; nearly all actives have a fitted effect of over 60% in size
# Cytochrome P450 2D6 (Homo sapiens), sequence (P10635 whole entry, looked up): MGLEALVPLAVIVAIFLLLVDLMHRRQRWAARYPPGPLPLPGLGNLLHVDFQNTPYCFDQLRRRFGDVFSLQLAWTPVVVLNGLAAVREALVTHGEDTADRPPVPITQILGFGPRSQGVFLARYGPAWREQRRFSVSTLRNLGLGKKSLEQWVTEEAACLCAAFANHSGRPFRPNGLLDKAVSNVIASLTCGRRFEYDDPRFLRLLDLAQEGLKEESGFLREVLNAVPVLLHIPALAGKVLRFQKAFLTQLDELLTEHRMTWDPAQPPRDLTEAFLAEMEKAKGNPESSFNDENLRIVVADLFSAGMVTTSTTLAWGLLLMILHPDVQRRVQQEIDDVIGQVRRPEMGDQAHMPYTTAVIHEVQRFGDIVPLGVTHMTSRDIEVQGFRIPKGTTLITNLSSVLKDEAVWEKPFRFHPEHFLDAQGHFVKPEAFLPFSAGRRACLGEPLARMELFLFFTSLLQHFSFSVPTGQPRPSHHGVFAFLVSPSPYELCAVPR
# How it was run: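 Human CYP2D6 (5 nM) with 30 uM Luciferin-ME EGE (at Km) in 100 mM KPO4, compound preincubated 10 min, then NADPH regeneration system for 60 min at room temperature. Luciferin read by luminescence; normalized to 1.43 uM quinidine.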
# [2] = molecular target: Alpha-galactosidase (Coffea arabica) (UniProt Q42656); experiment: Counterscreen for Glucocerebrosidase Inhibitors: qHTS Assay for Coffee Bean alpha-Galactosidase at pH 4.5 (AID 957); further: series mostly up to about 77 µM
# Alpha-galactosidase (Coffea arabica), sequence (Q42656 whole entry, looked up): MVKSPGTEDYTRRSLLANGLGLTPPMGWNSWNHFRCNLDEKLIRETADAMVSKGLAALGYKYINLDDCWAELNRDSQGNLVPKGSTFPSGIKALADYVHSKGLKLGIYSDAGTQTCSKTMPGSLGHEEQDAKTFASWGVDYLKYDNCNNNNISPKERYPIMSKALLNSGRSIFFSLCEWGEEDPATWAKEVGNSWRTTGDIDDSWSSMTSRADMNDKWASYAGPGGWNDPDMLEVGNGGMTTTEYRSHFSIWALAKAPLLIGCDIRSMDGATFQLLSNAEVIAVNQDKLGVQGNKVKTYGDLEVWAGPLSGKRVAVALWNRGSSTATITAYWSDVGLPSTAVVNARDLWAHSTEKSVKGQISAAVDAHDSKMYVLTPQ
# How it was run: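 Coffee bean alpha-galactosidase 2 nM, substrate 4-MU-alpha-Gal 80 uM, pH 4.5 citrate/Tween-20, 20 min RT. Cpd titration 0.7 nM–77 uM. Stop pH 10, fluorescence 365/440 nm; Hill-equation AC50.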
# [3] = molecular target: Alpha-galactosidase (Coffea arabica) (UniProt Q42656); experiment: Counterscreen for Glucocerebrosidase Inhibitors: qHTS Assay for Coffee Bean alpha-Galactosidase at pH 5.9 (AID 998)
# How it was run: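 Green coffee bean enzyme (2 nM final) was incubated with compounds (0.7 nM–77 uM) and 4-methylumbelliferyl alpha-D-galactopyranoside (80 uM) in citrate buffer pH 5.9, 20 min at room temperature. High-pH stop; fluorescence 365/440 nm; AC50 from Hill fits.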
# [4] = molecular target: Cytochrome P450 3A4 (Homo sapiens) (UniProt P08684); experiment: qHTS Assay for Activators of Cytochrome P450 3A4 (AID 885); further: nearly all actives have a fitted effect of over 65% in size
# Cytochrome P450 3A4 (Homo sapiens), sequence (P08684 whole entry, looked up): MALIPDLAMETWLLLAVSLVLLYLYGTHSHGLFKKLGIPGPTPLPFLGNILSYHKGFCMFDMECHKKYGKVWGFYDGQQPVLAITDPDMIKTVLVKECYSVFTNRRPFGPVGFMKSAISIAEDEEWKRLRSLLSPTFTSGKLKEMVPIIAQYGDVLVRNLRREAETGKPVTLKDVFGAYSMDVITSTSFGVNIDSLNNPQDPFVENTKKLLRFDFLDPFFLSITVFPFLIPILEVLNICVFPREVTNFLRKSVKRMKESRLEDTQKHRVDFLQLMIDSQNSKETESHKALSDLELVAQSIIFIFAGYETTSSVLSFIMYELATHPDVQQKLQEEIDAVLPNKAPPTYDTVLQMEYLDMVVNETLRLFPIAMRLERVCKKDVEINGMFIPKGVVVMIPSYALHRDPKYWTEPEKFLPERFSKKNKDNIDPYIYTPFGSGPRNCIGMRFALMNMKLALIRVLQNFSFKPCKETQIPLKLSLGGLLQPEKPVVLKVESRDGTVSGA
# How it was run: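 20nM CYP3A4 + 25uM Luciferin-PPXE (=KM), 200mM KPO4; cpd 10 min RT; NADPH regen, 60 min RT; stop w/ detection buffer, 20 min; luminescence. Normalized to 57 uM ketoconazole.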
# [5] = Confirmation and Secondary Assay for Modulators of Hemoglobin Beta Chain Splicing at IVS2 654 locus (AID 910);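 further: per-well total GFP intensity by laser scanning cytometry after 2-day treatment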
# How it was run: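 HeLa cells stably carrying EGFP interrupted by mutant beta-globin IVS2-654 intron (CMV-driven) were treated with compound for 2 days at 37C; corrected splicing was scored as total peak GFP intensity per well (488 nm excitation, 500-520 nm emission).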
# [6] = Confirmation and Secondary Assay for Modulators of Hemoglobin Beta Chain Splicing at IVS2 705 locus (AID 930);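 further: HeLa cells stably expressing the EGFP-705 splicing reporter; GFP fluorescence per well restored by corrected splicing of the IVS2-705 intron in EGFP; series mostly up to about 46 µM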
# How it was run: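 Splice-correction reporter: EGFP cDNA split by beta-globin intron 2 bearing the 705 mutation, stably in HeLa. Compound incubation 2 days, 37C; fluorescent objects 5-250 µm summed per well.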
# [7] = qHTS Assay for Identification of Small Molecule Antagonists for Thrombopoietin (TPO) Signaling Pathway (AID 918); conditions: TPO-dependent cell signaling reporter, antagonist mode; further: potency means the concentration at half of the fitted maximal effect; nearly all actives have a fitted effect of over 60% in size
# How it was run: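 Ba/F3 (murine, hTPO-R, GPIIb-luc reporter); overnight IL-3 withdrawal; cpd + TPO 26 pM final (EC50); 24 h 37 C/5% CO2; Steadylite luminescence after 10 min RT.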
# [8] = molecular target: Muscarinic acetylcholine receptor M1 (Rattus norvegicus) (UniProt P08482); experiment: qHTS Assay for Antagonists of Acetylcholine Muscarinic M1 Receptor: Kinetic Measurement of Intracellular Calcium Response (AID 943); further: potency means the concentration at half of the fitted maximal effect; nearly all actives have a fitted effect of over 75% in size
# Muscarinic acetylcholine receptor M1 (Rattus norvegicus), sequence (P08482 whole entry, looked up): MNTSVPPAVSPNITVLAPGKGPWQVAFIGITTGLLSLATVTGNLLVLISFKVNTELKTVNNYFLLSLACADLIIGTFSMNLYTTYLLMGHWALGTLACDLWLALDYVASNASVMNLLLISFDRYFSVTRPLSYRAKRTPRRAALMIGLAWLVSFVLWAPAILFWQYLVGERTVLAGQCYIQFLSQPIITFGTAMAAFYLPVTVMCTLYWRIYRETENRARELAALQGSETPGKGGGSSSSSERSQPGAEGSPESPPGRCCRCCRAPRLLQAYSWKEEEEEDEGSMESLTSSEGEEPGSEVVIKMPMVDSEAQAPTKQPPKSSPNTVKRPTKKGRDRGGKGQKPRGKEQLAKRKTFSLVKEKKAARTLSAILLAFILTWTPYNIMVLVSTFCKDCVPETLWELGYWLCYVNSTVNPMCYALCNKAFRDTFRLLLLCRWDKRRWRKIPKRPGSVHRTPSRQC
# How it was run: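 Rat M1-CHO cells, 2000/well, overnight → Fluo-4 no-wash dye with probenecid, 1 h 37C → compound 10 min, room temp → basal read 6 s → carbachol EC80 (100 nM) → 4 min kinetic read; peak/basal.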
# [9] = molecular target: Muscarinic acetylcholine receptor M1 (Rattus norvegicus) (UniProt P08482); experiment: qHTS Assay for Antagonists of Acetylcholine Muscarinic M1 Receptor: Measurement of IP-One Response (AID 944); further: potency means the concentration at half of the fitted maximal effect; nearly all actives have a fitted effect of over 75% in size
# How it was run: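 M1-CHO (rat), 2000 cells/well, overnight recovery; cpd 10 min; carbachol EC80 (200 nM), 30 min, HEPES buffer + 50 mM LiCl pH 7.4; IP-One HTRF, Ex 337, Em 620/665 nm.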
smiles,measurement,setting,value
O=C(C[n+]1ccc2ccccc2c1)c1ccc2ccc3ccccc3c2c1,Potency,[1],0.794 µM (active)
O[C@@H](c1cc(-c2ccccc2)nc2c1ccc1ccccc12)[C@@H]1CCCCN1,Potency,[1],3.16 µM (active)
N#CC(=C(/N)Sc1ccccc1N)/C(C#N)=C(/N)Sc1ccccc1N,Potency,[1],0.02 µM (active)
same,outcome,[2],inactive
same,outcome,[3],inactive
O=c1[nH]c(=O)n([C@H]2C[C@H](O)[C@H](CO)O2)cc1/C=C\Br,Potency,[4],inactive
same,outcome,[2],inactive
same,outcome,[3],inactive
CCC(=O)OC1CCC2C3CCc4cc(O)ccc4C3CC[C@]12C (stereo not given in full),Potency,[4],inactive
O[Si@](CCCN1CCCCC1)(c1ccc(F)cc1)C1CCCCC1,Potency,[4],inactive
same,Potency,[1],0.501 µM (active)
same,outcome,[2],inactive
same,outcome,[3],inactive
Oc1ccc2c(c1)OCO2,Potency,[4],inactive
C=C(C)C1Cc2c(ccc3c2OC2COc4cc(OC)c(OC)cc4C2C3=O)O1 (stereo not given),Potency,[5],inactive
same,outcome,[6],inactive
CC1=C(O)C(=O)C=C2C1=CC=C1[C@]2(C)CC[C@@]2(C)C3C[C@](C)(C(=O)O)CC[C@@]3(C)CC[C@@]12C (stereo not given in full),Potency,[5],inactive
same,outcome,[6],inactive
CC[C@@H]1CN2CCc3cc(OC)c(OC)cc3[C@H]2C[C@@H]1C[C@@H]1NCCc2cc(OC)c(OC)cc21,Potency,[7],0.0631 µM (active)
COc1ccc2c(c1)CCC1C2CC[C@]2(C)[C@H](NCCCCCCN3C(=O)C=CC3=O)CC[C@@H]12 (stereo not given in full),Potency,[7],2 µM (active)
CC(=O)O[C@@H]1[C@H]([N+]2(C)CCCCC2)C[C@@H]2[C@@H]3CC[C@@H]4C[C@@H](OC(C)=O)[C@H]([N+]5(C)CCCCC5)C[C@@]4(C)[C@H]3CC[C@]21C,Potency,[8],8.91 µM (active)
same,Potency,[9],14.1 µM (active)
CCn1ccnc1C[C@@H]1COc2ccccc2O1,outcome,[2],inactive
same,outcome,[3],inactive
C[C@H](N)C(=O)OC(C)(C)Cc1ccc(Cl)cc1,outcome,[2],inactive
same,outcome,[3],inactive
O=C(O)[C@H]1CCCNC1,outcome,[2],inactive
same,outcome,[3],inactive
COC(=O)[C@H]1[C@H]2C[C@H]3c4[nH]c5ccccc5c4CCN3C[C@@H]2CC[C@@H]1O,outcome,[2],inactive
same,outcome,[3],inactive
NC(N)=NC(=O)c1nc(Cl)c(N2CCCCCC2)nc1N,outcome,[2],inactive
same,outcome,[3],inactive
CC(=O)O[C@@H](C)C[N+](C)(C)C,outcome,[2],inactive
same,outcome,[3],inactive
NC(=S)c1ccc[n+]([C@@H]2O[C@@H](COP(=O)([O-])OP(=O)(O)OC[C@@H]3O[C@@H](n4cnc5c(N)ncnc54)[C@@H](OP(=O)(O)O)[C@H]3O)[C@@H](O)[C@H]2O)c1,outcome,[2],inactive
same,outcome,[3],inactive
CC(C)NC[C@H](O)c1cc(O)cc(O)c1,outcome,[2],inactive
same,outcome,[3],inactive
Nc1c2c(nc3ccccc13)CCC[C@H]2O,outcome,[2],inactive
same,outcome,[3],inactive
CN1CCc2cccc3c2[C@@H]1Cc1ccc(O)c(O)c1-3,outcome,[2],inactive
same,outcome,[3],inactive
CCN(CC)CCC[C@H](C)Nc1c2ccc(Cl)cc2nc2ccc(OC)cc12,outcome,[2],inactive
same,outcome,[3],inactive
CCCCCCCCCCCCCCCCCCOC[C@@H](COP(=O)([O-])OCC[N+](C)(C)C)OC,outcome,[2],inactive
same,outcome,[3],inactive
CCN(CC)CC#CCOC(=O)[C@@](O)(c1ccccc1)C1CCCCC1,outcome,[2],inactive
same,outcome,[3],inactive
C=CCN1CCc2cc(O)c(O)cc2[C@H](c2ccccc2)C1,outcome,[2],inactive
same,outcome,[3],inactive
CSc1nc(N)c2ncn([C@@H]3O[C@@H](COP(=O)(O)OP(=O)(O)O)[C@@H](O)[C@H]3O)c2n1,outcome,[2],inactive
same,outcome,[3],inactive
Cc1cccc([C@@H]2CN(C)CCc3c2cc(O)c(O)c3Cl)c1,outcome,[2],inactive
same,outcome,[3],inactive
Cc1c(C)c2c(c(C)c1O)CC[C@@](C)(CN1CCN(c3cc(N4CCCC4)nc(N4CCCC4)n3)CC1)O2,outcome,[2],inactive
same,outcome,[3],inactive
COc1cc2nc(N3CC=[N+](C(=O)c4ccco4)CC3)nc(N)c2cc1OC,outcome,[2],inactive
same,outcome,[3],inactive
CO/N=C(\C(=O)N[C@@H]1C(=O)N2C(C(=O)O)=C(COC(C)=O)CS[C@@H]12)c1csc(N)n1,outcome,[2],inactive
same,outcome,[3],inactive
CN[C@@H](CC(C)C)C(=O)N[C@@H]1C(=O)N[C@H](CC(N)=O)C(=O)N[C@H]2C(=O)N[C@H]3C(=O)N[C@H](C(=O)N[C@H](C(=O)O)c4cc(O)cc(O)c4-c4cc3ccc4O)[C@H](O)c3ccc(c(Cl)c3)Oc3cc2cc(c3O[C@@H]2O[C@@H](CO)[C@@H](O)[C@@H](O)[C@H]2O[C@H]2C[C@](C)(N)[C@H](O)[C@H](C)O2)Oc2ccc(cc2Cl)[C@@H]1O,outcome,[2],inactive
same,outcome,[3],inactive
OC[C@@H]1O[C@@H](n2cnc3c(NC4CCCC4)ncnc32)[C@@H](O)[C@H]1O,outcome,[2],inactive
same,outcome,[3],inactive
C[C@@H](CN(C)C)CN1c2ccccc2CCc2ccccc21,outcome,[2],inactive
same,outcome,[3],inactive
O=C(c1ccccc1)c1ccc2n1CC[C@H]2C(=O)O,outcome,[2],inactive
same,outcome,[3],inactive
N[C@@H]1C=CC=C(C(=O)O)C1,outcome,[2],inactive
same,outcome,[3],inactive
COc1ccc([C@H]2Sc3ccccc3N(CCN(C)C)C(=O)[C@H]2OC(C)=O)cc1,outcome,[2],inactive
same,outcome,[3],inactive
COC(=O)C1=C(C)NC(C)=C(C(=O)OCCN(C)Cc2ccccc2)[C@@H]1c1cccc([N+](=O)[O-])c1,outcome,[2],inactive
same,outcome,[3],inactive
O=c1ccn([C@@H]2O[C@@H](COP(=O)(O)OP(=O)(O)O)[C@H](O)[C@@H]2O)c(=O)[nH]1,outcome,[2],inactive
same,outcome,[3],inactive
CN[C@]1(C)[C@@H]2CC[C@@H](C2)C1(C)C,outcome,[2],inactive
same,outcome,[3],inactive
COc1ccc(NC(=O)/C=C\c2ccc(Cl)cc2)cc1,outcome,[2],inactive
same,outcome,[3],inactive
COc1ccc(CCN(C)CCC[C@@](C#N)(c2cc(OC)c(OC)c(OC)c2)C(C)C)cc1OC,outcome,[2],inactive
same,outcome,[3],inactive
COc1cc2nc(N3CCN(C(=O)[C@H]4CCCO4)CC3)nc(N)c2cc1OC,outcome,[2],inactive
same,outcome,[3],inactive
CCCCCCCCCCCCCCCC(=O)O[C@H](CC(=O)O)C[N+](C)(C)C,outcome,[2],inactive
same,outcome,[3],inactive
COc1c2c(nc3ccccc13)O[C@@H]([C@@](C)(O)CO)C2,outcome,[2],inactive
same,outcome,[3],inactive
N[C@H](Cc1ccc(F)cc1)C(=O)O,outcome,[2],inactive
same,outcome,[3],inactive
COc1ccccc1OC[C@H](O)CN1CCN(CC(=O)Nc2c(C)cccc2C)CC1,outcome,[2],inactive
same,outcome,[3],inactive
CCOC(=O)C1=C(C)NC(C)=C(C(=O)OC)[C@H]1c1cccc([N+](=O)[O-])c1,outcome,[2],inactive
same,outcome,[3],inactive
CNCC[C@H](Oc1ccccc1OC)c1ccccc1,outcome,[2],inactive
same,outcome,[3],inactive
COCCc1ccc(OC[C@H](O)CNC(C)C)cc1,outcome,[2],inactive
same,outcome,[3],inactive
C[C@@H](Cc1ccccc1)Nc1ncnc2c1ncn2[C@@H]1O[C@@H](CO)[C@H](O)[C@@H]1O,outcome,[2],inactive
same,outcome,[3],inactive
C[C@@](N)(Cc1ccc(O)c(O)c1)C(=O)O,outcome,[2],inactive
same,outcome,[3],inactive
N[C@]1(C(=O)O)CCc2cc(C(=O)O)ccc21,outcome,[2],inactive
same,outcome,[3],inactive
Cc1cccc(C)c1OC[C@H](C)N,outcome,[2],inactive
same,outcome,[3],inactive
NC[C@](O)(CS(=O)(=O)O)c1ccc(Cl)cc1,outcome,[2],inactive
same,outcome,[3],inactive
O=C1c2c(O)cc(O)cc2O[C@@H](c2ccc(O)c(O)c2)[C@H]1O,outcome,[2],inactive
same,outcome,[3],inactive
